# Assay results as given in PubChem BioAssay AID1347072 (National Center for Advancing Translational Sciences (NCATS), 2019).
# The whole screen tested about 44,000 compounds, of which fewer than 10 were called active. About 2% were inconclusive and are not listed. A selection follows. Unmarked numbers belong to inactive results. Calls follow the shape of the dose curve; as a rule, active = well fitted curve in the direction sought with a large enough effect; inconclusive = small, poorly fitted or top-dose-only effect, or another doubt; inactive = no such curve, though single readings can be large or run the other way.
# Molecular target: Galactokinase (Homo sapiens) (UniProt P51570)
# Assay: qHTS Assay for Inhibitors of Human Galactokinase (GALK): NCGC Sytravon Library Screen;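 also: plate controls were full GALK reaction for no effect and reaction lacking GALK for full effect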
# Details: recombinant GALK, Kinase-Glo ATP luminescence, 1 h; series mostly up to 57.5 µM; activity, negative = inhibition: at the top concentration
# Excerpt: Inherited deficiency of galactose-1-phosphate uridyltransferase (GALT) can result in a potentially lethal disorder called Classic Galactosemia (OMIM 230400). Several lines of evidence indicate that an elevated level of galactose-1-phosphate (gal-1-p), the product of galactokinase (GALK), is a major, if not sole, pathogenic mechanism in patients with classic galactosemia. Therefore, finding inhibitors of GALK is a potential novel therapy for this inherent metabolic disease and is the long term goal of this project. This screen is run against the NCGC Sytravon compound library collection. GALK (provided by Kent Lai) was assayed using ATP and D-(+)-Galactose (Sigma-Aldrich cat# G0750) as substrates. Promega Kinase-Glo Plus technology was used to detect kinase activity. Reactions with and without GALK were used as negative and positive controls together with Protein Tyrosine Phosphatase CD45 inhibitor (EMD Bioscience cat# 540215) which is shown to inhibit GALK activity. Decrease in activity corresponds to inhibition of the enzyme is the desired outcome for this assay. NIH Molecular Libraries Probe Production Network [MLPCN] NIH Chemical Genomics Center [NCGC] Grant: R03 MH085689-01 PI Name: Kent Lai Ph.D., University of Utah
# NCGC Assay Protocol Summary: Three uL/well of ATP-buffer solution (35 uM ATP, 20mM HEPES pH8.0, 5 mM MgCl2, 60 mM NaCl, 1 mM DTT, 0.01% BSA final concentration) was dispensed into 1536-well, assay plates (Greiner, solid white medium-binding plates) with Aurora Discovery BioRAPTR Flying Reagent Dispenser (FRD; Beckton-Dickenson). Compound solution (23 nL) was transferred to the assay plate using the Kalypsys 1536-pin tool. One uL/well GALK-galactose solution (5 nM GALK, 100 uM galactose, 20 mM HEPES pH8.0, 5 mM MgCl2, 60 mM NaCl, 1 mM DTT, 0.01% BSA final concentration) was then added using the FRD yielding a total kinase reaction volume of 4 uL/ well. After 1 hour of room temperature incubation, 4 uL Kinase-Glo Plus reagent was added for a final assay volume of 8 uL/ well. Luminescence was detected with the ViewLux plate reader (Perkin Elmer, Waltham, MA) after 10 min incubation using a 1 sec exposure time and 2x binning.
# Sequence of Galactokinase (Homo sapiens) (P51570 whole entry, looked up): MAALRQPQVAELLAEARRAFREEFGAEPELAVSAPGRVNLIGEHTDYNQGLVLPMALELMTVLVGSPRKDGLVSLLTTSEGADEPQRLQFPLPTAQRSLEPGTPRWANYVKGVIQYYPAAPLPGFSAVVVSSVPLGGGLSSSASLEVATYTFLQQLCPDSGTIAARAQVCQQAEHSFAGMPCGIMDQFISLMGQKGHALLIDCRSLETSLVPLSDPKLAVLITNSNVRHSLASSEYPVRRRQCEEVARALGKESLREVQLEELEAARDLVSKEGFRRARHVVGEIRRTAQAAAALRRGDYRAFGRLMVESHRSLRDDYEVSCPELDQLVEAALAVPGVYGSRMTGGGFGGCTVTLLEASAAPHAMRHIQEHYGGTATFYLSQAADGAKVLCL
row,Compound,"activity, negative = inhibition [%]"
1,CCc1ccccc1OCCSc1nc(-c2cccs2)nc2cc(=O)[nH]n12,-3.94
2,COc1ccc2cc(-c3nc(Cl)c4c5c(sc4n3)CC(C)CC5)c(=O)oc2c1 (stereo not drawn),7.47
3,Cc1ccc2cccc(NC(=O)C(C)Oc3ccc(C)c(C)c3)c2n1 (stereo not drawn),2.77
4,CCCCc1nn2c(=O)cc(COC(=O)c3ccccc3NC(=O)C(C)(C)C)nc2s1,0.0179
5,O=C(CSc1nc(=O)[nH]c2c1CCCC2)Nc1cc(C(F)(F)F)ccc1Cl,-1.93
6,CC(NC(=O)c1cc2c(=O)n3ccccc3nc2n(C(C)C)c1=N)c1ccccc1 (stereo not drawn),16.3
7,COc1ccccc1CNS(=O)(=O)c1cc(Br)cc2c1N(C(C)=O)C(C)C2 (stereo not drawn),-5.64
8,Cn1c(=O)cc(OCC(=O)N2CCN(c3ccccc3F)CC2)c2ccccc21,0.123
9,COc1ccc(CNC(=O)CCc2c(C)nn(-c3ccc(N4CCCC4)nn3)c2C)cc1,-0.105
10,O=S(=O)(NCCS(=O)(=O)N1CCN(c2ccccc2)CC1)c1ccc(Cl)cc1,2.24
11,CCCN1CCN(CCCNC(=O)c2ccc3nc(Cc4ccccc4)oc3c2)CC1,-0.181
12,CCN(Cc1ccccc1)C(=O)c1cn(-c2cccc(OC)c2)c(=O)c2ccccc12,0.495
13,COc1ccc(NS(=O)(=O)c2cc3c4c(c2)CC(=O)N4CCC3)cc1Cl,0.222
14,CC(=O)N1CCCc2ccc(NS(=O)(=O)c3ccc(F)cc3F)cc21,0.29
15,CCc1nc(-c2cc(S(=O)(=O)N3CCN(c4ccc(OC)cc4)CC3)ccc2OC)no1,3.93
16,Cc1ccc(NC(=O)Cn2c(=O)n(-c3ccccc3)c(=O)c3c4c(sc32)CCCC4)cc1,6.16
17,COc1cccc(CNC(=O)CN2C(=O)CCc3cc(S(=O)(=O)N4CCOCC4)ccc32)c1,-0.942
18,C#CCOc1ccc(C2CC(=O)Nc3c2c(C)nn3-c2nc(C)cc(C)n2)cc1 (stereo not drawn),-0.329
19,Cc1cccc(NC(c2cccc(F)c2)c2ccc3ccc(C)nc3c2O)n1 (stereo not drawn),-1.92
20,O=C(CCS(=O)(=O)c1cc(Br)cc2c1N(C(=O)C1CC1)CC2)Nc1ccc(Br)cc1F,1.92
21,CCOC(=O)c1ccc(N2C(=O)c3n[nH]c(-c4ccco4)c3C2c2ccc(O)cc2)cc1 (stereo not drawn),0.26
22,O=C(CC1Oc2ccc(Cl)cc2NC1=O)NCc1ccccc1 (stereo not drawn),-9.65
23,COc1ccc(-n2c(C)nc3c(cnn3-c3ccc(F)cc3)c2=O)cc1,6.98
24,COc1ccc(CCN2C(=O)N(c3cccc(OC)c3)C(=O)C2CC(=O)Nc2ccccc2)cc1 (stereo not drawn),4.98

row,Compound,"activity, negative = inhibition [%]"
1,COc1ccc(CCNC(=O)CCc2c(C)nc3c(c(C)nn3-c3ccc(C)c(C)c3)c2C)c(OC)c1OC,-1.7
2,O=C1CCCc2cc(S(=O)(=O)N3CCCC(C(=O)NCc4ccccc4)C3)ccc2N1 (stereo not drawn),0.641
3,COc1ccccc1NC(=O)CSc1oc(-c2ccco2)nc1S(=O)(=O)c1ccc(Br)cc1,-0.198
4,O=C(CSc1cn(CC(=O)N2CCOCC2)c2ccccc12)Nc1ccccc1,-10.9
5,CCCNc1ncnc2c1c(-c1ccccc1)cn2-c1ccc(OCC)cc1,-0.973
6,COc1cccc(CNC(=O)c2ccc3c(c2)sc2nc(-c4cccc(OC)c4)cn23)c1,1.05
7,COc1ccc(NC(=O)N2CCCn3nc(C)cc32)cc1OC,1.03
8,CC(C)c1ccc(NC(=O)Cn2c3ncccc3c(=O)n2-c2ccccc2)cc1,-0.715
9,Cc1cn(C)c(CC(=O)NCc2ccc(Cl)cc2)c1C(=O)O,-2.28
10,O=C(NCc1ccccc1)C1CCN(S(=O)(=O)c2ccc3[nH]c(=O)ccc3c2)CC1,2.14
11,Cc1cc(C)c(NC(=O)CCc2c(C)nc3c(c(C)nn3C(C)(C)C)c2C)c(C)c1,0.89
12,CCOC(=O)c1ccc(NC(=O)CSc2nc3c([nH]c4ccccc43)c(=O)n2C)cc1,-9.08
13,COc1cccc(NC(=O)c2csnn2)c1,-5.21
14,CCc1nc2c(cnn2-c2ccc(C)cc2)c(=O)n1-c1ccc(C)cc1,8.26
15,CCC1(C)CC(=O)c2c(ccc3oc(C(=O)Nc4ccc(C(C)=O)cc4)c(C)c23)O1 (stereo not drawn),-4.05
16,COc1ccc2oc(-c3ccc(C)c(NC(=O)c4sc5ccccc5c4Cl)c3)nc2c1,-14.9
17,CCOC(=O)Cn1c(=O)n(-c2ccccc2OC)c2nc(-c3cccc(F)c3)nc(C(N)=O)c21,0.826
18,Cc1ccc(NC(=O)c2cn3c4c(ccc(Cl)c4c2=O)OC(C)C3)cc1C (stereo not drawn),-3.8
19,CCCCS(=O)(=O)c1oc(-c2cccs2)nc1S(=O)(=O)c1ccccc1,3.76
20,O=C(CSc1ncc(CO)n1Cc1ccc(F)cc1)NCc1ccco1,-0.478
21,CNc1ccc(-c2nc(-c3ccccc3C)no2)cc1[N+](=O)[O-],-1.05
22,CCc1ccccc1NC(=O)Cn1c(=O)n(-c2cccc(C)c2)c(=O)c2c1c1cc(OC)ccc1n2C,3.81
23,CCOC(=O)c1c(S(=O)(=O)N2CCCC(C(=O)NCc3cccc(C)c3)C2)c(C)n(C)c1C (stereo not drawn),3.27
24,CCOc1ccccc1NC(=O)c1ccc2c(c1)CCN2S(=O)(=O)c1ccc(C)cc1,2.78
